PHOSPHO1 inh: PubChem AID 1565 | recombinant PHOSPHO1, absorbance phosphatase assay | inhibition, % at 13.3 µM | Phosphoethanolamine/phosphocholine phosphatase (Homo sapiens), Q8TCT1 | hit rate 1.1% among 290,000; in the data active means inhibition above about 60%
Target sequence (Q8TCT1 whole entry, looked up): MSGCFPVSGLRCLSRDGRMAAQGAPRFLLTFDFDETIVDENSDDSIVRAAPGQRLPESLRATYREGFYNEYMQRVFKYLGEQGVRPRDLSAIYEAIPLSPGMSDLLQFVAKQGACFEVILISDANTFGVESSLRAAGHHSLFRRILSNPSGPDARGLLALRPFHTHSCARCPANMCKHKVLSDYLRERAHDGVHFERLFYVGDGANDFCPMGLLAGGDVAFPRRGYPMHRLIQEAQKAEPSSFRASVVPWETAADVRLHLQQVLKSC
esBAF inh: Bmi1 luciferase reporter increase in mESCs, primary screen, esBAF inhibitor project, mouse ES cells, Bmi1 luciferase knock-in, single point; 24 h; 100% = twice the neutral-well signal; reporter increase, % at 12.5 µM; hit rate 2% among 350,000; in the data active means activation above about 40%; inconclusive means no clear call, values can overlap the other calls;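 further: a rise in the Bmi1 reporter signal indicates esBAF inhibition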
A3G deaminase: APOBEC3G DNA deaminase inhibitors, primary screen, biochemical, fluorescence, single-stranded DNA substrate, uHTS; DNA dC->dU-editing enzyme APOBEC-3G (Homo sapiens), Q9HC16; recombinant A3G, ssDNA deamination FAM/TAMRA fluorescence; inhibition, % at 20 µM; hit rate 0.28% among 330,000;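 active means inhibition of at least 40% at 20 µM, with no more than 30% in the related APOBEC3A deaminase screen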
Wnt act: Wnt/beta-catenin pathway activators, primary screen, cell-based, plate reader, single point. Wnt/beta-catenin reporter cell assay, activator. activation, % at 9.35 µM. hit rate 1.2% among 300,000. AID 743398, 2014; in the data active means activation above about 30%, passing the limit was not always enough; inconclusive means no clear call, values can overlap the other calls
MITF TRPM1 HTS: activators of MITF-driven TRPM1 promoter reporter, primary screen, cell-based, SK-MEL-5, luciferase, single point; SK-MEL-5 TRPM1-promoter luciferase, 24 h; % of positive control, neutral wells = 0; activation, % at 12.5 µM; hit rate 0.75% among 300,000; AID 588334, 2011;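 active means mean activation of at least 80% with every replicate also reaching 80%; inconclusive means mean reaches 80% but some replicate falls short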
A3A deaminase: APOBEC3A ssDNA deaminase inhibitors, primary screen, selectivity assay for APOBEC3G inhibitor project, biochemical, FAM/TAMRA oligo cleavage fluorescence | recombinant A3A, FAM/TAMRA ssDNA deamination fluorescence | AID 493011, 2011 | DNA dC->dU-editing enzyme APOBEC-3A (Homo sapiens), P31941 | hit rate 0.41% among 330,000 | inhibition, % at 20 µM;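 active means at least 40% inhibition at 20 µM here, with at most 30% in a related deaminase screen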
Target sequence (P31941 whole entry, looked up): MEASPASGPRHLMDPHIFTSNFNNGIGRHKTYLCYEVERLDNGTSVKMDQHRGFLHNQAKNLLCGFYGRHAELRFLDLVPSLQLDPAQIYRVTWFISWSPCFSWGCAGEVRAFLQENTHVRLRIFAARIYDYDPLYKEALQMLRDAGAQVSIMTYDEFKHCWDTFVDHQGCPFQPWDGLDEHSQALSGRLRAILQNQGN
A number is an active result; i = inactive; ? = inconclusive; nt = no result shown. Sampled rows, rich in hits. Any-hit rate of the full collection: about 3.6%.

SMILES	PHOSPHO1 inh	esBAF inh	A3G deaminase	Wnt act	MITF TRPM1 HTS	A3A deaminase
COc1ccc2c(c1)CC/C2=N\OC(=O)c1ccccc1C	i	nt	i	i	117.2	i
CC1=NN(c2ccc(C(=O)O)c(N)c2)C(=O)C1	62.8	nt	i	i	i	i
C[C@@H]1CCCCO[C@H](CN(C)Cc2ccc3c(c2)OCO3)[C@H](C)CN([C@H](C)CO)C(=O)c2cc(NS(C)(=O)=O)ccc2O1	nt	i	nt	nt	nt	nt
COc1cc(OC)cc(C(=O)Nc2ccc3c(c2)OCCO3)c1	i	42	i	i	nt	i
Cc1cnc(C(=O)Nc2ccc(C(C)C)cc2)cn1	i	nt	i	39	131	i
Cc1ccc(C)c(N=Nc2ccc(O)c3ncccc23)c1	i	nt	i	i	i	i
CC(=O)c1ccc(OCc2cc(C(=O)N3CCC(c4ccncc4)CC3)no2)cc1	i	i	i	i	i	i
COc1ccc(OC)c(NS(=O)(=O)c2ccc(Br)s2)c1	i	nt	i	nt	nt	i
Cn1cccc1-c1cc(C(=O)N/N=C/c2ccccc2Cl)[nH]n1	i	54.7	i	i	86.4	i
C[C@@H]1CCCCO[C@H](CN(C)Cc2ccccc2)[C@@H](C)CN([C@H](C)CO)C(=O)c2cc(NC(=O)CCCN(C)C)ccc2O1	nt	i	nt	nt	nt	nt
CN(C)CC(=O)Nc1ccc2c(c1)[C@H]1C[C@@H](CC(=O)NCCN3CCCCC3)O[C@H](CO)[C@H]1O2	nt	i	nt	nt	nt	nt
Cc1noc(C)c1S(=O)(=O)N(C)C[C@@H]1Oc2ccc(NC(=O)Nc3cccc4ccccc34)cc2CC(=O)N([C@@H](C)CO)C[C@@H]1C	nt	i	nt	nt	nt	nt
O=C([C@@H]1[C@@H](CO)[C@@H]2Cn3c(ccc(-c4cccnc4)c3=O)[C@H]1N2CCC(F)(F)F)N1CCCCC1	nt	i	nt	nt	nt	nt
CCc1ccc(NC(=O)c2cc(-c3ccco3)on2)cc1	i	66.2	i	nt	101.0	i
O=C(COC(=O)C1=COCCO1)Nc1cc(Cl)c(Cl)cc1Cl	nt	i	i	45	i	i
COc1ccc(C(=O)CSc2nnc(COc3ccc(C#N)cc3)n2-c2ccccc2)cc1	i	i	i	i	i	i
COc1ccccc1NC(=S)NNC(=O)c1cc(C)n(C)n1	70	i	i	i	i	i
O=C(CSc1ccccc1)Nc1nccs1	i	nt	i	i	i	i
Cn1c(-c2ccco2)n[nH]c1=S	i	nt	i	i	i	i
CCOc1cc(/C=N\n2nnnc2N)ccc1O	i	i	i	i	i	i
O=C(COc1ccccc1Cl)Nc1ccc(Cl)cn1	i	i	i	52	nt	i
N/C(=N\OC(=O)c1ccccc1Cl)c1cccc([N+](=O)[O-])c1	i	i	i	i	nt	i
Cc1cccc(-n2ncc3c(N4CCC5(CC4)OCCO5)ncnc32)c1	i	54	i	i	i	i
COc1ccc(C(=O)/C=C/c2cn(CN3CCN(C)CC3)c3ccccc23)cc1	i	51.4	i	nt	95.0	i
CC(C)Cc1ccc(CN2CCC(n3nccc3NC(=O)C3CCCC3)CC2)cc1	i	i	i	i	i	i
SMILES	PHOSPHO1 inh	esBAF inh	A3G deaminase	Wnt act	MITF TRPM1 HTS	A3A deaminase
Cc1ccc2cc3cc(C(=O)NC4CC4)oc3nc2c1	i	45	i	31	i	i
Cc1ccccc1S(=O)(=O)NCC[C@@H]1CC[C@@H](NS(=O)(=O)c2ccccc2C)[C@H](CO)O1	nt	i	nt	nt	nt	nt
O=C(N[C@H]1CC[C@H](CC(=O)N2CCOCC2)O[C@@H]1CO)c1ccccn1	nt	i	nt	nt	nt	nt
O=C(Cc1csc(NC(=O)Nc2cccc(Cl)c2)n1)NCc1cccnc1	nt	i	i	i	i	i
Cc1cc(O)c(/C=N/Nc2cccc(Cl)c2)c(=O)o1	101	nt	i	nt	i	i
CC(C)Nc1ncnc2c1cnn2-c1ccccc1	i	i	i	53	nt	i
COc1ccc2cc(-c3ccccc3)ncc2c1	i	i	i	32.0	i	i
O=S(=O)(Nc1ccc(Br)cc1)c1cccc(NC(=S)NCCN2CCOCC2)c1	i	i	i	i	i	i
O=C(CSc1nnc(-c2ccccn2)o1)Nc1ccccc1F	i	i	i	37	i	i
COC(=O)c1ccc(CSc2nnc(Nc3ccccc3OC)s2)o1	67	nt	i	i	nt	i
O=c1sc(N2CCN(c3ccccc3F)CC2)nc2ccsc12	i	69	i	54	nt	i
O=C(CSc1nnc([C@@H]2CCCN2)o1)c1ccc(Cl)cc1	74	i	i	37	i	i
O=C(C=Cc1ccccc1O)c1ccccc1O	nt	63	nt	i	i	nt
COc1cccc(-c2cc(C(=O)Nc3cccnc3Cl)no2)c1	i	i	i	i	i	i
COC(=O)C[C@H]1CC[C@@H]2[C@H](COc3ccc(NC(=O)Nc4cccc(C#N)c4)cc3C(=O)N2C)O1	nt	i	nt	nt	nt	nt
O=C(/C=C/c1ccc2c(c1)OCO2)c1ccccn1	i	38.4	i	i	nt	i
N#C[C@@H]1[C@H](c2ccc(-c3cccnc3)cc2)[C@H](CO)N1C(=O)C1CCOCC1	nt	i	nt	nt	nt	nt
Cc1cccc(-n2c(CNC(=O)c3ccc(S(=O)(=O)N4CCCC4)cc3)n[nH]c2=S)c1	80	nt	i	i	i	i
O=C(c1cccc(F)c1)N1C[C@H]2[C@@H](c3ccccc31)[C@@H](CO)N2Cc1cocn1	nt	i	nt	nt	nt	nt
Cc1cc(-c2nnc(-c3cc4ccccc4oc3=O)o2)c(C)n1-c1ccccc1	i	54.0	i	nt	nt	i
COc1ccc(-n2c(COc3ccc(C)cc3)nnc2SCC(N)=O)cc1	95.0	i	i	i	i	i
Cc1ccc(C(=O)Nc2nnc(COc3ccccc3)s2)cc1	i	nt	i	i	i	i
C=CCn1c(=O)c(C(=O)Nc2cc(C)ccn2)c(O)c2ccccc21	i	i	i	i	i	i
CC(C)C#Cc1cnc2c(c1)C(=O)N([C@H](C)CO)C[C@H](C)[C@@H](CN(C)C(=O)Cc1ccccn1)O2	nt	i	nt	nt	nt	nt
Cc1ccc(S(=O)(=O)N2C[C@@H](O)COC[C@@H]3O[C@@H](CC(=O)NCC4CCCCC4)CC[C@H]32)cc1	nt	i	nt	nt	nt	nt
CCOC(=O)c1sc(NS(=O)(=O)c2ccccc2)nc1C	i	i	i	i	i	i
C[C@@H]1CN([C@@H](C)CO)C(=O)c2cc(N(C)C)ccc2O[C@@H](C)CCCCO[C@@H]1CN(C)C(=O)Nc1ccc(F)cc1	nt	i	nt	nt	nt	nt
Cc1cc(C)n(-c2ccc(C(=O)OCc3nnc(-c4ccccc4)o3)cc2)n1	i	46	i	nt	i	i
C[C@H](NC(=O)C[C@H]1CC[C@H]2[C@H](COc3ccc(NC(=O)C4CCOCC4)cc3C(=O)N2C)O1)c1ccccc1	nt	i	nt	nt	nt	nt

Screening results (PubChem BioAssay)
